Consider one sequence from article PMC7862700, “An all-to-all approach to the identification of sequence-specific readers for epigenetic DNA modifications on cytosine”.

Holding throughout (assay): DAPPL (digital affinity profiling via proximity ligation, sequencing); 10 mM Tris-HCl pH 7.5, 50 mM NaCl, 1 mM DTT, 4% glycerol, room temperature, 30 min; GST-TFs on glutathione beads, 16-mer random dsDNA library, 0.1% formaldehyde crosslink after washing; high values mean tight binding
In assay [1] the target is T1, FLI1 (Homo sapiens, UniProt Q01543 1-452).
T1 sequence: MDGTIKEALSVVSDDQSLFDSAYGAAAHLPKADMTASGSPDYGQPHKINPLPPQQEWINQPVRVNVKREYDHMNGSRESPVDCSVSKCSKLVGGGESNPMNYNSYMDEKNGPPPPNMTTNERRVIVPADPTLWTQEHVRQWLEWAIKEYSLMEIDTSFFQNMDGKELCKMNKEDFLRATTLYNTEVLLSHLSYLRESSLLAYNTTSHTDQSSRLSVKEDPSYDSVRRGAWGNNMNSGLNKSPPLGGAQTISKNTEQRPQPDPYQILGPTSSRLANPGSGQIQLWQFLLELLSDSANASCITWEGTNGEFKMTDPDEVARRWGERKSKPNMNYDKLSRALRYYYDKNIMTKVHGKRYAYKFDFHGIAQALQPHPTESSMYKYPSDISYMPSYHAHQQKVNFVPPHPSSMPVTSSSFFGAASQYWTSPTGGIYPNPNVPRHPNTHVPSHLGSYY
The following applies: protein: recombinant; tags: N-terminal GST; dsDNA, one strand shown. The essentials: (§1)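 Beads coated with glutathione captured GST-fused human transcription factors that had been expressed in yeast, and the factors were then given DNA barcodes and pooled with a tag-only sample. The pools were incubated with 200 nmole of a random double-stranded 16-mer DNA library in Tris/NaCl/DTT/glycerol buffer for 30 min at room temperature, washed, crosslinked with 0.1% formaldehyde and proximity-ligated with BsaI/T4 ligase at 37 °C for 1 h. PCR amplification and Illumina NextSeq500 sequencing came last. Binding signal is each hexamer's read frequency for a factor divided by its frequency for the tag-only sample.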

Assay [2] deals with T2, ELK1 (Homo sapiens, UniProt P19419 1-428).
T2 sequence: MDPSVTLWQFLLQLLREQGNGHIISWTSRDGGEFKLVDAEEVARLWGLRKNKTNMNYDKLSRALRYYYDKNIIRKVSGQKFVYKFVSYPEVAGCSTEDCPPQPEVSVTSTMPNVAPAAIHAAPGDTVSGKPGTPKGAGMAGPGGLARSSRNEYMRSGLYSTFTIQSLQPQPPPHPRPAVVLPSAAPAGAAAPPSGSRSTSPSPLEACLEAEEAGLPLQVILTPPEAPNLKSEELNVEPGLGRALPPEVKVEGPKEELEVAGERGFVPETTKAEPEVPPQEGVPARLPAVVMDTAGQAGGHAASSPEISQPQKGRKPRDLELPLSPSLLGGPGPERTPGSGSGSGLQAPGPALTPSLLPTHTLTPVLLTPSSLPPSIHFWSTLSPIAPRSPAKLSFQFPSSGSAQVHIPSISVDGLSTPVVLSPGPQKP
The note with it: protein: recombinant; tags: N-terminal GST; dsDNA, one strand shown. The essentials: as §1

In assay [3] the target is T3, GABPA (Homo sapiens, UniProt Q06546 1-454).
T3 sequence: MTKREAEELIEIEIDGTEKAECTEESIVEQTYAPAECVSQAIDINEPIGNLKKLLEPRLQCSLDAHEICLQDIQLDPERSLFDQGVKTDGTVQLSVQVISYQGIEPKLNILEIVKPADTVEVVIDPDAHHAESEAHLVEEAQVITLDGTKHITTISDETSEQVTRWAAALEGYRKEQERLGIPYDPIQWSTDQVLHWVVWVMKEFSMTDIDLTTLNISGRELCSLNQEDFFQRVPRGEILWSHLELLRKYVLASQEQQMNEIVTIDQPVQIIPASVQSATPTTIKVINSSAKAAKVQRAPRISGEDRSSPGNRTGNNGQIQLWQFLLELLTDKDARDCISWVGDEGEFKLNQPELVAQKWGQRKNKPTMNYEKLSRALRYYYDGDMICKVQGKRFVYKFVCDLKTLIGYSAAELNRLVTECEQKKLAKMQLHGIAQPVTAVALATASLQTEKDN
The following applies: protein: recombinant; tags: N-terminal GST; dsDNA, one strand shown. Put shortly:
as §1

In assay [4] the target is T4, ERG (Homo sapiens, UniProt P11308 1-479).
T4 sequence: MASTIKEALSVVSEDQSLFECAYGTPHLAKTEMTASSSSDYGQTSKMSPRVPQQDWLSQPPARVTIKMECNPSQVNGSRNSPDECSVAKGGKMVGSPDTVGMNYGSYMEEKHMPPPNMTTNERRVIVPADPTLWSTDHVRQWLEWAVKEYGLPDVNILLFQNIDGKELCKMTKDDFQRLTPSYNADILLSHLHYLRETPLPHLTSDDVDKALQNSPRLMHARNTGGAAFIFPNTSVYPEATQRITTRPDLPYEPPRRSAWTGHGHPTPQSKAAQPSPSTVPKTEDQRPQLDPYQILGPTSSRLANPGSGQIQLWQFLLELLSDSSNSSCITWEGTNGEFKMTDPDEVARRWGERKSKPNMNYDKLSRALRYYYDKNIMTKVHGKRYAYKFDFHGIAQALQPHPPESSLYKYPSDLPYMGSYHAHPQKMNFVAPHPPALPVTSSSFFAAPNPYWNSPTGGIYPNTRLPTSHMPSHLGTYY
The note with it: protein: recombinant; tags: N-terminal GST; dsDNA, one strand shown. The essentials: as §1

For assay [5], the target named is ELF1 (Homo sapiens, UniProt P32519 1-619). The following applies: protein: recombinant; tags: N-terminal GST; dsDNA, one strand shown. Put shortly:
as §1

Assay [6] deals with T5, EHF (Homo sapiens, UniProt Q9NZC4 1-300).
T5 sequence: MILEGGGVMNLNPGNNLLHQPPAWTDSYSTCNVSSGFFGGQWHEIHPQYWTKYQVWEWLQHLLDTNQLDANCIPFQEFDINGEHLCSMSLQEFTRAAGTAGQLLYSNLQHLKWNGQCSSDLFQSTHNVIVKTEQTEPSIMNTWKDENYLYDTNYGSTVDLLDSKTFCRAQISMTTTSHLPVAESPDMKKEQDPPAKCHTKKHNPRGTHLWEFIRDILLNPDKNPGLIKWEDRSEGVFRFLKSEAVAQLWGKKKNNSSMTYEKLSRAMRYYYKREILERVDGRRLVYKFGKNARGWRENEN
The following applies: protein: recombinant; tags: N-terminal GST; dsDNA, one strand shown. The essentials:
as §1

Assay [7] has as its target SPIB (Homo sapiens, UniProt Q01892 1-262). The note with it: protein: recombinant; tags: N-terminal GST; dsDNA, one strand shown. The essentials:
as §1

For assay [8], the target named is T6, ELK3 (Homo sapiens, UniProt P41970 1-407).
T6 sequence: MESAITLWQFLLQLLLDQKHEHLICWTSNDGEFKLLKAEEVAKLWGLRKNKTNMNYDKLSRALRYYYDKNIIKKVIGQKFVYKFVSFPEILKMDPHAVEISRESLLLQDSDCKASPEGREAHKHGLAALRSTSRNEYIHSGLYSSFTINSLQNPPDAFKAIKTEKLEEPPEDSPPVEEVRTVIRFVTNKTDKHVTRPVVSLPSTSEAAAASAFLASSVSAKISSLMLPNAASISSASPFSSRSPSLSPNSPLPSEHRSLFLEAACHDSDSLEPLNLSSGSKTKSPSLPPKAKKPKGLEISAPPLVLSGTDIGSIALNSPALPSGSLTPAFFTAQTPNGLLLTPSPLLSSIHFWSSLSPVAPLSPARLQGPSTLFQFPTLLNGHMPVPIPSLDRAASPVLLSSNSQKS
The note with it: protein: recombinant; tags: N-terminal GST; dsDNA, one strand shown. Put shortly:
as §1

Assay [9] concerns the target T7, FEV (Homo sapiens, UniProt Q99581 1-238).
T7 sequence: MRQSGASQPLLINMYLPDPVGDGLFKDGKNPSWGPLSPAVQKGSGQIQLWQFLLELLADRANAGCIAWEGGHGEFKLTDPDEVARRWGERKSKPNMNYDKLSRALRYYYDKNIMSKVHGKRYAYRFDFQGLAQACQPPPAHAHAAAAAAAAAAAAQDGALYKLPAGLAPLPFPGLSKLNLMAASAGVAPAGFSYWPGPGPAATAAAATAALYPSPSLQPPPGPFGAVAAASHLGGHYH
The note with it: protein: recombinant; tags: N-terminal GST; dsDNA, one strand shown. The essentials:
as §1

Assay [10] concerns the target ETV5 (Homo sapiens, UniProt P41161 1-510). The note with it: protein: recombinant; tags: N-terminal GST; dsDNA, one strand shown. The essentials: as §1
The target of assay [11] is HSF1 (Homo sapiens, UniProt Q00613 1-529). The note with it: protein: recombinant; tags: N-terminal GST; chain copies: 3; dsDNA, one strand shown. The essentials:
as §1

Assay [12] addresses T8, SPIC (Homo sapiens, UniProt Q8N5J4 1-248).
T8 sequence: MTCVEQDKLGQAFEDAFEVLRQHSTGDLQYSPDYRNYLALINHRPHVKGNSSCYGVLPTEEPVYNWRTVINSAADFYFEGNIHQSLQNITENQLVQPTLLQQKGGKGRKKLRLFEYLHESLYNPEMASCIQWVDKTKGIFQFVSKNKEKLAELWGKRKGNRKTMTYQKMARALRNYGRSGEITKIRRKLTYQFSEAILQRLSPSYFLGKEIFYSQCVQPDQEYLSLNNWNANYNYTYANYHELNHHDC
The note with it: protein: recombinant; tags: N-terminal GST; dsDNA, one strand shown. Put shortly:
as §1

Assay [13] concerns the target ELF4 (Homo sapiens, UniProt Q99607 1-663). The following applies: protein: recombinant; tags: N-terminal GST; dsDNA, one strand shown. Put shortly:
as §1

The target of assay [14] is T9, ELK4 (Homo sapiens, UniProt P28324-2 1-405).
T9 sequence: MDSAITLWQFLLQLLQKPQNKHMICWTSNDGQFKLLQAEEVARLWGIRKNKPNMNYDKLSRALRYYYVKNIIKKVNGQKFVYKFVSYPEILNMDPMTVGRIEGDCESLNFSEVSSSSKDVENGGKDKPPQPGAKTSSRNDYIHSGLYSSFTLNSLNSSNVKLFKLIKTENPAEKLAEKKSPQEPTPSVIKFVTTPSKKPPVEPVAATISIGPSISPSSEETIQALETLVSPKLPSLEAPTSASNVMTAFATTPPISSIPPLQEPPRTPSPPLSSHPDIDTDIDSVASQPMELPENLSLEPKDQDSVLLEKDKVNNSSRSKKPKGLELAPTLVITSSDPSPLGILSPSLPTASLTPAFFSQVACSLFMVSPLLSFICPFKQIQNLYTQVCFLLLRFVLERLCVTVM
The following applies: protein: recombinant; tags: N-terminal GST; dsDNA, one strand shown. Put shortly:
as §1

The target in assay [15] is T10, ELF3 (Homo sapiens, UniProt P78545 1-371).
T10 sequence: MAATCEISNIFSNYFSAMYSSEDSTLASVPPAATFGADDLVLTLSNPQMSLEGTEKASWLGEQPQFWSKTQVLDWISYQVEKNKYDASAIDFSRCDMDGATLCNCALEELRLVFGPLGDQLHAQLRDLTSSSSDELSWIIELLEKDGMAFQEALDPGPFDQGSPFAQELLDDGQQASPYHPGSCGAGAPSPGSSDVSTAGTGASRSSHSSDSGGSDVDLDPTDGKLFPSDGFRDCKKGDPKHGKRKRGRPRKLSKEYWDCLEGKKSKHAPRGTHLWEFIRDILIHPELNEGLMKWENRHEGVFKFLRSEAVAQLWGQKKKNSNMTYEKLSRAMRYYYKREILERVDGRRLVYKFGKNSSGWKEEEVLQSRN
The following applies: protein: recombinant; tags: N-terminal GST; dsDNA, one strand shown. The essentials:
as §1

The target in assay [16] is CRX (Homo sapiens, UniProt O43186 1-299). The note with it: protein: recombinant; tags: N-terminal GST; dsDNA, one strand shown. Put shortly: as §1
Assay [17] deals with ETV1 (Homo sapiens, UniProt P50549 1-477). The note with it: protein: recombinant; tags: N-terminal GST; dsDNA, one strand shown. Put shortly:
as §1

Chain of HSF1 (Q00613 whole entry): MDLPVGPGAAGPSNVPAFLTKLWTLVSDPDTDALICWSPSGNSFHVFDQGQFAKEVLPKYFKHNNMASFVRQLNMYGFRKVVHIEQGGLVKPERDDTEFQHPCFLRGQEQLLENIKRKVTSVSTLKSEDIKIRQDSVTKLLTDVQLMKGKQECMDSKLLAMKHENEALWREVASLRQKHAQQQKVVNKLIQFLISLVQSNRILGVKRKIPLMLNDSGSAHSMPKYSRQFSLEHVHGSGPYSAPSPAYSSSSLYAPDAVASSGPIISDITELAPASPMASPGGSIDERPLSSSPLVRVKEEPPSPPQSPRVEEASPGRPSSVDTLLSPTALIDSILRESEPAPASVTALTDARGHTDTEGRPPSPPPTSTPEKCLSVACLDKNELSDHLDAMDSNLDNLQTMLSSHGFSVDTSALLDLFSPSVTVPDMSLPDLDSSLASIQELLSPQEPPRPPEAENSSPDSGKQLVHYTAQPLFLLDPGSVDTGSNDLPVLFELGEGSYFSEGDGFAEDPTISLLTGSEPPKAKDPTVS
Chain of ETV1 (P50549 whole entry): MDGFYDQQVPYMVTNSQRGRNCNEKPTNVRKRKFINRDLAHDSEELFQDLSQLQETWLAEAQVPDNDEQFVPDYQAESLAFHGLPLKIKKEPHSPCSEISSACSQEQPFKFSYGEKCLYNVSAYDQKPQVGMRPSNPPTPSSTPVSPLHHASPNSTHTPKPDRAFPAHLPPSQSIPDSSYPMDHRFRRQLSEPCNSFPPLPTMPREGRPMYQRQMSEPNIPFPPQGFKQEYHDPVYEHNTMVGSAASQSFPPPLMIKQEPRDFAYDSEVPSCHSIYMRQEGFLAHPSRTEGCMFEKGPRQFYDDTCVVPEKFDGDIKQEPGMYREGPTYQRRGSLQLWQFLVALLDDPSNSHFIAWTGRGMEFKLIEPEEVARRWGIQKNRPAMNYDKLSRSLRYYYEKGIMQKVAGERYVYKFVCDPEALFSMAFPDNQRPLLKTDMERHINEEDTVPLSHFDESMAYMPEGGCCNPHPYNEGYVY
Chain of CRX (O43186 whole entry): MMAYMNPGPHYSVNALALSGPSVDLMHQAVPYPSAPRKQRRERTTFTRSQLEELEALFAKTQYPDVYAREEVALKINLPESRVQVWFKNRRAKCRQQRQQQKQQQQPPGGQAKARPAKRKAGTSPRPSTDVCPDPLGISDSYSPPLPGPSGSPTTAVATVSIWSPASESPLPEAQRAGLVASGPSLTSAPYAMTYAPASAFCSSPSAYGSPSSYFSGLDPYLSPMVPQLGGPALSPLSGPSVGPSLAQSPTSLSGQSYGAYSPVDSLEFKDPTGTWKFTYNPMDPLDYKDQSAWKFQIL
Chain of SPIB (Q01892 whole entry): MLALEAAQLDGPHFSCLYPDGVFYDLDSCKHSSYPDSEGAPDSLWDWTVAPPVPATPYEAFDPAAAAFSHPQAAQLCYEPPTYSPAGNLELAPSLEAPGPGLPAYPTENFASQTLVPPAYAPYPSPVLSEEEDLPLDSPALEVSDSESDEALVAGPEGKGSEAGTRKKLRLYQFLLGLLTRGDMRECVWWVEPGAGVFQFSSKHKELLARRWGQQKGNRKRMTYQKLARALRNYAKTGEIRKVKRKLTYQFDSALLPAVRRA
Chain of ELF4 (Q99607 whole entry): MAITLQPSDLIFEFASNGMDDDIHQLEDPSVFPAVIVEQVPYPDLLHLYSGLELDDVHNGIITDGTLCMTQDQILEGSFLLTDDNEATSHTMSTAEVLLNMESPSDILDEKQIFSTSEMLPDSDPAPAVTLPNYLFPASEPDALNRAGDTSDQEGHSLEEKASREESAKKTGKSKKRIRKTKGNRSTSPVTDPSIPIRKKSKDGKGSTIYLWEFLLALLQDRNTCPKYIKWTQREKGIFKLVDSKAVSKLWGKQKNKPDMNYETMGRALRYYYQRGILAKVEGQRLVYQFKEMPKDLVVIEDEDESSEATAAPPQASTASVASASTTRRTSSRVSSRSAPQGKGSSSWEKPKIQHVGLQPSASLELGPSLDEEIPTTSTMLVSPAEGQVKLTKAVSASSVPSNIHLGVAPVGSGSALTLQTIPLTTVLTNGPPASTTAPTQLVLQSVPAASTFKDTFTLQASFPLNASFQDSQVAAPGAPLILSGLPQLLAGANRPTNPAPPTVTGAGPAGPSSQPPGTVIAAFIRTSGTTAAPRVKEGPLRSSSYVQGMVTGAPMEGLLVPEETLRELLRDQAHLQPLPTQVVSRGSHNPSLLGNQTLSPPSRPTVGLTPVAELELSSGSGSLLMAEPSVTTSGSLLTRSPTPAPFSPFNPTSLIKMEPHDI
Chain of ETV5 (P41161 whole entry): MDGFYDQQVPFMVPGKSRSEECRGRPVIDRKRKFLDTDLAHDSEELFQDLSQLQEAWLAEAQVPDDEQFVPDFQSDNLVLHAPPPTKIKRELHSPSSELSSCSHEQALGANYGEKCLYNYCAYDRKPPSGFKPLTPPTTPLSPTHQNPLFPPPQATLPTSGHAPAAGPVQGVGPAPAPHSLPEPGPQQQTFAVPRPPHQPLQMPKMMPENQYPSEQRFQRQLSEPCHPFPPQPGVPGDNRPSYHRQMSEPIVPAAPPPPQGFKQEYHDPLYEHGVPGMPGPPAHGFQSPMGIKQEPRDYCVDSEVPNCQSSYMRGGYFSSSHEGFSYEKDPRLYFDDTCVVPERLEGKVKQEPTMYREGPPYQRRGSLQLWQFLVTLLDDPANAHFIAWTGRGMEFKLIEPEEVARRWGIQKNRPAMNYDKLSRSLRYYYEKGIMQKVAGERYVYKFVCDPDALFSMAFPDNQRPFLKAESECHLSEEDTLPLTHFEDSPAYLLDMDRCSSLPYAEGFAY
Chain of ELF1 (P32519 whole entry): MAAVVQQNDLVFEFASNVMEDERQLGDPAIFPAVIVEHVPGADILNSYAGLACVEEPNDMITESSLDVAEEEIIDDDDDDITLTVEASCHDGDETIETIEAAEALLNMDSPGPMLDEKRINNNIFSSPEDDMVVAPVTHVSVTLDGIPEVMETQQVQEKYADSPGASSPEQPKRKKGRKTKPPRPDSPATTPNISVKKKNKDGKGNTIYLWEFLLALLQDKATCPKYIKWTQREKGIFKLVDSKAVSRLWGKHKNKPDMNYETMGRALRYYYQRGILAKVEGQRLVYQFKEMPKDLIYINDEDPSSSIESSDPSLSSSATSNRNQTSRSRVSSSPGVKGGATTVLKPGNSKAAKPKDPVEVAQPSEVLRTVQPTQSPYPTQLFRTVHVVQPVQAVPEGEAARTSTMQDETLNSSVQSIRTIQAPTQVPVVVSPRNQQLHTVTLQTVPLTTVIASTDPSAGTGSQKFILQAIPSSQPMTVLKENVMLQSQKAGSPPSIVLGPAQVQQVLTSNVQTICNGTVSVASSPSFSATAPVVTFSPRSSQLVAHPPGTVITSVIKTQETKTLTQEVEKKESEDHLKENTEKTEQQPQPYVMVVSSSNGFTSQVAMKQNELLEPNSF

With AAGGTT, the binding signal in [1] was 1.09 fold enrichment (6-mer frequency, TF over GST control); in [2] it was 1.15 fold enrichment (6-mer frequency, TF over GST control); in assay [3], 1.13 fold enrichment (6-mer frequency, TF over GST control); in assay [4], 1.07 fold enrichment (6-mer frequency, TF over GST control); in assay [5], 1.05 fold enrichment (6-mer frequency, TF over GST control); in assay [6], 1.1 fold enrichment (6-mer frequency, TF over GST control). Besides, the binding signal was 1.01 fold enrichment (6-mer frequency, TF over GST control) in assay [7]; 1.12 fold enrichment (6-mer frequency, TF over GST control) in assay [8]; 1.02 fold enrichment (6-mer frequency, TF over GST control) in [9]; 1.01 fold enrichment (6-mer frequency, TF over GST control) in assay [10]; 1.27 fold enrichment (6-mer frequency, TF over GST control) in assay [11]; 1.03 fold enrichment (6-mer frequency, TF over GST control) in assay [12]. Further, the binding signal in [13] is 1.09 fold enrichment (6-mer frequency, TF over GST control); in assay [14] it was 1.12 fold enrichment (6-mer frequency, TF over GST control); in [15], 1.35 fold enrichment (6-mer frequency, TF over GST control); in assay [16], 1.17 fold enrichment (6-mer frequency, TF over GST control); in assay [17], 1.07 fold enrichment (6-mer frequency, TF over GST control).
